Results from PubChem BioAssay (NCI).
About 83,000 compounds went through this panel and 20% of them were active in at least one assay; those are over-represented in the sample as a whole.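 In brief: 96-well plates, 48 h treatment, single concentration, percent growth endpoint.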 The source made the active and inactive calls. How the source made its calls: active means growth percent below 10; inactive means the rest.

How the values were obtained:
Assay in all cases: NCI-60 one-dose screen, 48 h (100 = growth as untreated, 0 = no growth, -100 = all killed)
Settings in all cases: 10 µM unless noted
[1] = system: NCI-H23 lung
[2] = system: NCI-H226 lung
[3] = system: NCI-H322M lung
[4] = system: HOP-62 NSCLC
[5] = system: NCI-H460 lung
[6] = system: HOP-92 NSCLC
[7] = system: NCI-H522 lung
[8] = system: A549/ATCC NSCLC
[9] = system: 786-0 renal

Measured: growth

Clc1ccc2c(NCCCN3CCN(c4nc(-n5ccnc5)nc5ccccc45)CC3)ccnc2c1
inactive: [1] 104% | [2] 113% | [3] 87.1% | [4] 84.7% | [5] 89.3% | [6] 58.7% | [7] 75.7% | [8] 96.9% | [9] 78.8%

NC(=S)c1csc(CCNC(=O)c2ccccc2)n1
inactive: [1] 100% | [2] 116% | [3] 108% | [4] 109% | [5] 109% | [6] 97.3% | [7] 106% | [8] 90.1% | [9] 98.2%

CCOc1cc(C2C(Cl)C(=O)N2n2cnnc2)ccc1O (stereo unspecified)
inactive: [1] 97.2% | [2] 106% | [3] 97% | [4] 74% | [5] 104% | [6] 91.9% | [7] 86.2% | [8] 90.5% | [9] 92.7%

Clc1cnc(Nc2ccc(OCCN3CCCC3)cc2)nc1NCc1ccco1
inactive: [1] 10.2% | [3] 19.9% | [4] 11.7% | [7] 55.2% | [8] 11.3% | [9] 23.7%
active: [2] -9.35% | [5] 3.25% | [6] 5.42%
